Measured values: PubChem BioAssay AID1159580 (chemical genetic matrix, 2015)
The whole screen tested about 5,500 compounds, of which about 2,000 (36%) were called active. About 18% were inconclusive and are not listed. Cut-off read from the data, not from the text of the source: active = normalized growth mostly below about 0.91 (no sharp cut-off); inconclusive = no clear call, values can overlap the other calls; inactive = mostly above about 0.92. The list shows a part of the results.

Test: chemical genetic growth profiling, strain panel (AID 1159580);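 note: tested at 20 µM; growth read once vehicle control cultures reached saturation at 30 °C; 1 = growth at the plate median or of vehicle wells; lower values mean less growth of the strain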
Details: S. cerevisiae deletion strains, growth OD

Measured: normalized growth

O=C(O)CC[C@@H](NC(=O)c1ccccc1C(=O)O)C(=O)O
inactive: locus YAL013W, strain DEP1, active compounds read low 1.02 | locus YAL040C, strain CLN3, active compounds read low 0.995 | locus YCL061C, strain MRC1 (second series), active compounds read low 1.01 | locus YDR363W, strain ESC2, active compounds read low 1.01 | locus YER002W, strain NOP16, active compounds read low 1.03 | locus YGR229C, strain SMI1, active compounds read low 1.03 | locus YJR075W, strain HOC1, active compounds read low 1.01 | locus YMR307W, strain GAS1, active compounds read low 1 | locus YNL175C, strain NOP13, active compounds read low 1 | locus YNL197C, strain WHI3, active compounds read low 1.01 | locus YNL224C, strain SQS1, active compounds read low 1.01 | locus YNL322C, strain KRE1, active compounds read low 1 | locus YOR083W, strain WHI5 (second series), active compounds read low 1.02 | locus YPL241C, strain CIN2, active compounds read low 1.01
